From PubChem BioAssay AID1159580 (chemical genetic matrix, 2015)
Hit rate of the full screen: of about 5,500 compounds, about 2,000 (36%) were called active. Another 18% or so got no clear call; they are omitted. Some of the results follow. Values without a mark were called inactive. Rule as the data show it: active = normalized growth mostly below about 0.91 (no sharp cut-off); inconclusive = no clear call, values can overlap the other calls; inactive = mostly above about 0.92.

Test: chemical genetic growth profiling, strain panel (AID 1159580);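 also: tested at 20 µM; growth read once vehicle control cultures reached saturation at 30 °C; 1 = growth at the plate median or of vehicle wells; lower values mean less growth of the strain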
Settings: S. cerevisiae deletion strains, growth OD

Q: Which normalized growth (locus YAL021C, strain ccr4, active compounds read low) does the source give for `COc1ccc(-c2oc3cc(OC)c(OC)c(OC)c3c(=O)c2OC)cc1` here?
A: Its normalized growth is 0.993.

Q: And the normalized growth (locus YAL026C, strain drs2, active compounds read low)?
A: Its normalized growth is 0.881 (active).

Q: What about the normalized growth (locus YAL030W, strain snc1, active compounds read low) of the same molecule?
A: Its normalized growth is 0.979.

Q: And the normalized growth (locus YBL061C, strain skt5, active compounds read low)?
A: The normalized growth was 0.911 (active).

Q: And the normalized growth (locus YBR009C, strain hhf1, active compounds read low)?
A: Its normalized growth is 0.899 (active).

Q: What about the normalized growth (locus YBR023C, strain chs3, active compounds read low) of the same molecule?
A: The normalized growth was 0.919.

Q: And the normalized growth (locus YBR171W, strain sec66, active compounds read low)?
A: Its normalized growth is 0.978.

Q: What about the normalized growth (locus YBR231C, strain swc5, active compounds read low) of the same molecule?
A: The normalized growth was 0.93.

Q: What about the normalized growth (locus YBR279W, strain paf1, active compounds read low) of the same molecule?
A: The normalized growth was 0.982.

Q: And the normalized growth (locus YCL011C, strain gbp2, active compounds read low)?
A: The normalized growth was 0.955.

Q: And the normalized growth (locus YCL016C, strain dcc1, active compounds read low)?
A: Its normalized growth is 0.948.

Q: What about the normalized growth (locus YCL061C, strain MRC1, active compounds read low) of the same molecule?
A: The normalized growth was 0.964.

Q: And the normalized growth (locus YCL069W, strain vba3, active compounds read low)?
A: Its normalized growth is 0.993.

Q: And the normalized growth (locus YCR088W, strain abp1, active compounds read low)?
A: Its normalized growth is 0.991.

Q: And the normalized growth (locus YDL005C, strain med2, active compounds read low)?
A: The normalized growth was 0.982.

Q: And the normalized growth (locus YDL040C, strain nat1, active compounds read low)?
A: Its normalized growth is 0.984.

Q: What about the normalized growth (locus YDR001C, strain nth1, active compounds read low) of the same molecule?
A: Its normalized growth is 0.982.

Q: What about the normalized growth (locus YDR069C, strain doa4, active compounds read low) of the same molecule?
A: The normalized growth was 0.987.

Q: And the normalized growth (locus YDR137W, strain rgp1, active compounds read low)?
A: The normalized growth was 0.797 (active).

Q: What about the normalized growth (locus YDR159W, strain sac3, active compounds read low) of the same molecule?
A: The normalized growth was 0.982.

Q: And the normalized growth (locus YDR195W, strain ref2)?
A: Its normalized growth is 1.04.

Q: What about the normalized growth (locus YDR297W, strain sur2, active compounds read low) of the same molecule?
A: The normalized growth was 0.976.

Q: And the normalized growth (locus YDR334W, strain swr1, active compounds read low)?
A: The normalized growth was 0.98.

Q: And the normalized growth (locus YDR335W, strain msn5, active compounds read low)?
A: The normalized growth was 0.985.

Q: And the normalized growth (locus YDR392W, strain spt3, active compounds read low)?
A: The normalized growth was 0.421 (active).

Q: What about the normalized growth (locus YEL003W, strain gim4, active compounds read low) of the same molecule?
A: The normalized growth was 0.977.

Q: What about the normalized growth (locus YEL037C, strain rad23, active compounds read low) of the same molecule?
A: The normalized growth was 0.982.

Q: And the normalized growth (locus YEL061C, strain CIN8 (second series), active compounds read low)?
A: Its normalized growth is 0.98.

Q: What about the normalized growth (locus YER015W, strain faa2, active compounds read low) of the same molecule?
A: Its normalized growth is 0.981.

Q: And the normalized growth (locus YER016W, strain bim1, active compounds read low)?
A: Its normalized growth is 0.988.

Q: And the normalized growth (locus YER111C, strain swi4, active compounds read low)?
A: Its normalized growth is 0.983.

Q: And the normalized growth (locus YER155C, strain BEM2 (second series), active compounds read low)?
A: Its normalized growth is 0.84 (active).

Q: And the normalized growth (locus YFR010W, strain ubp6, active compounds read low)?
A: Its normalized growth is 0.981.

Q: What about the normalized growth (locus YGL167C, strain pmr1, active compounds read low) of the same molecule?
A: Its normalized growth is 0.976.

Q: What about the normalized growth (locus YGL173C, strain kem1, active compounds read low) of the same molecule?
A: Its normalized growth is 0.97.

Q: What about the normalized growth (locus YGL227W, strain vid30, active compounds read low) of the same molecule?
A: The normalized growth was 0.987.

Q: And the normalized growth (locus YGL240W, strain doc1, active compounds read low)?
A: The normalized growth was 0.959.

Q: What about the normalized growth (locus YGL253W, strain hxk2, active compounds read low) of the same molecule?
A: Its normalized growth is 0.89 (active).

Q: What about the normalized growth (locus YHR013C, strain ard1, active compounds read low) of the same molecule?
A: Its normalized growth is 0.87.

Q: What about the normalized growth (locus YHR027C, strain rpn1, active compounds read low) of the same molecule?
A: Its normalized growth is 0.983.

Q: What about the normalized growth (locus YHR030C, strain SLT2, active compounds read low) of the same molecule?
A: The normalized growth was 1.02.

Q: And the normalized growth (locus YHR079C, strain IRE1, active compounds read low)?
A: Its normalized growth is 1.02.

Q: And the normalized growth (locus YHR142W, strain chs7, active compounds read low)?
A: Its normalized growth is 0.718 (active).

Q: What about the normalized growth (locus YJL092W, strain hpr5, active compounds read low) of the same molecule?
A: The normalized growth was 0.984.

Q: What about the normalized growth (locus YJL095W, strain BCK1 (second series), active compounds read low) of the same molecule?
A: The normalized growth was 0.972.

Q: What about the normalized growth (locus YJL095W, strain BCK1, active compounds read low) of the same molecule?
A: The normalized growth was 0.959.

Q: And the normalized growth (locus YJL115W, strain asf1, active compounds read low)?
A: Its normalized growth is 0.997.

Q: What about the normalized growth (locus YJL129C, strain trk1, active compounds read low) of the same molecule?
A: The normalized growth was 0.907.

Q: What about the normalized growth (locus YJL154C, strain vps35, active compounds read low) of the same molecule?
A: Its normalized growth is 0.994.

Q: What about the normalized growth (locus YJL164C, strain tpk1, active compounds read low) of the same molecule?
A: Its normalized growth is 0.928.

Q: And the normalized growth (locus YJL166W, strain qcr8, active compounds read low)?
A: The normalized growth was 0.934.

Q: What about the normalized growth (locus YJL187C, strain SWE1, active compounds read low) of the same molecule?
A: Its normalized growth is 0.98.

Q: What about the normalized growth (locus YJR066W, strain TOR1, active compounds read low) of the same molecule?
A: The normalized growth was 0.967.

Q: And the normalized growth (locus YKL160W, strain elf1, active compounds read low)?
A: Its normalized growth is 0.945.

Q: What about the normalized growth (locus YKR026C, strain gcn3, active compounds read low) of the same molecule?
A: Its normalized growth is 0.978.

Q: And the normalized growth (locus YKR091W, strain srl3, active compounds read low)?
A: Its normalized growth is 0.99.

Q: What about the normalized growth (locus YLL001W, strain dnm1, active compounds read low) of the same molecule?
A: Its normalized growth is 0.953.

Q: What about the normalized growth (locus YLL026W, active compounds read low) of the same molecule?
A: The normalized growth was 0.983.

Q: And the normalized growth (locus YLL041C, strain sdh2, active compounds read low)?
A: The normalized growth was 0.985.

Q: And the normalized growth (locus YLR027C, strain aat2, active compounds read low)?
A: The normalized growth was 0.96.

Q: And the normalized growth (locus YLR113W, strain HOG1, active compounds read low)?
A: Its normalized growth is 0.887.

Q: What about the normalized growth (locus YLR221C, strain rsa3, active compounds read low) of the same molecule?
A: The normalized growth was 0.907 (active).

Q: And the normalized growth (locus YLR258W, strain gsy2, active compounds read low)?
A: The normalized growth was 0.967.

Q: What about the normalized growth (locus YLR262C, strain YPT6 (second series), active compounds read low) of the same molecule?
A: Its normalized growth is 0.795 (active).

Q: What about the normalized growth (locus YLR320W, strain mms22, active compounds read low) of the same molecule?
A: Its normalized growth is 0.815 (active).

Q: And the normalized growth (locus YLR342W, strain FKS1, active compounds read low)?
A: The normalized growth was 0.989.

Q: And the normalized growth (locus YLR357W, strain rsc2, active compounds read low)?
A: Its normalized growth is 0.896.

Q: And the normalized growth (locus YLR370C, strain arc18, active compounds read low)?
A: The normalized growth was 0.969.

Q: And the normalized growth (locus YLR384C, strain iki3, active compounds read low)?
A: Its normalized growth is 0.974.

Q: And the normalized growth (locus YML120C, strain ndi1, active compounds read low)?
A: Its normalized growth is 0.966.

Q: What about the normalized growth (locus YMR058W, strain fet3, active compounds read low) of the same molecule?
A: The normalized growth was 0.959.

Q: And the normalized growth (locus YMR125W, strain sto1, active compounds read low)?
A: Its normalized growth is 0.96.

Q: And the normalized growth (locus YMR129W, active compounds read low)?
A: Its normalized growth is 0.992.

Q: What about the normalized growth (locus YMR205C, strain PFK2, active compounds read low) of the same molecule?
A: Its normalized growth is 0.926.

Q: What about the normalized growth (locus YMR231W, strain pep5, active compounds read low) of the same molecule?
A: The normalized growth was 1.

Q: And the normalized growth (locus YNL071W, strain lat1, active compounds read low)?
A: Its normalized growth is 0.734 (active).

Q: And the normalized growth (locus YNL183C, strain NPR1, active compounds read low)?
A: The normalized growth was 0.928.

Q: And the normalized growth (locus YNL209W, strain ssb2, active compounds read low)?
A: Its normalized growth is 0.989.

Q: What about the normalized growth (locus YNL248C, strain rpa49, active compounds read low) of the same molecule?
A: Its normalized growth is 0.984.

Q: And the normalized growth (locus YNL322C, strain KRE1 (second series), active compounds read low)?
A: The normalized growth was 0.98.

Q: What about the normalized growth (locus YNR049C, strain mso1, active compounds read low) of the same molecule?
A: Its normalized growth is 0.991.

Q: What about the normalized growth (locus YOR001W, strain rrp6, active compounds read low) of the same molecule?
A: Its normalized growth is 0.978.

Q: What about the normalized growth (locus YOR070C, strain gyp1, active compounds read low) of the same molecule?
A: Its normalized growth is 0.978.

Q: What about the normalized growth (locus YOR080W, strain dia2, active compounds read low) of the same molecule?
A: The normalized growth was 0.991.

Q: And the normalized growth (locus YOR083W, strain WHI5, active compounds read low)?
A: The normalized growth was 0.915.

Q: What about the normalized growth (locus YOR106W, strain vam3, active compounds read low) of the same molecule?
A: The normalized growth was 0.942.

Q: And the normalized growth (locus YOR231W, strain MKK1, active compounds read low)?
A: The normalized growth was 1.02.

Q: And the normalized growth (locus YOR265W, strain rbl2, active compounds read low)?
A: The normalized growth was 0.968.

Q: And the normalized growth (locus YOR270C, strain vph1, active compounds read low)?
A: The normalized growth was 0.785.

Q: And the normalized growth (locus YOR290C, strain snf2, active compounds read low)?
A: The normalized growth was 0.88.

Q: And the normalized growth (locus YPL051W, strain arl3, active compounds read low)?
A: The normalized growth was 0.927.

Q: What about the normalized growth (locus YPL078C, strain atp4, active compounds read low) of the same molecule?
A: Its normalized growth is 0.93.

Q: And the normalized growth (locus YPL106C, strain sse1, active compounds read low)?
A: Its normalized growth is 0.944.

Q: And the normalized growth (locus YPL240C, strain hsp82, active compounds read low)?
A: The normalized growth was 0.969.

Q: And the normalized growth (locus YPL256C, strain CLN2, active compounds read low)?
A: Its normalized growth is 1.04.
